Laboratory results: PubChem BioAssay (EPA / NIEHS)
Where “and” joins values, the source holds several entries; their conditions need not be identical. Identical values can stand only once. Some compounds were tested as several samples or in several runs, with calls that do not always agree. Calls of active or inactive are those of the source. The calls were made as follows: active = hit-call score of the fitted dose curve at least 0.9, where 1 is the maximum; inactive = score below 0.9.

Test: ATG_AP_1_CIS: Attagene CIS-FACTORIAL HepG2 Assay for human Activator Protein 1 (AP-1) (AID 2282931)
Settings: HepG2 Attagene cis-factorial AP-1 reporter mRNA; actives raise or lower the signal
Description: ATG_CIS is a cell-based, multiplexed-readout assay that uses HepG2, a human liver cell line, with measurements taken at 24 hours after chemical dosing in a 24-well plate.ATG_AP_1_CIS is one of 52 assay component(s) measured or calculated from the ATG_CIS assay. It is designed to make measurements of mRNA induction, a form of inducible reporter, as detected with fluorescence intensity signals by Reverse transcription polymerase chain reaction (RT-PCR) and Capillary electrophoresis technology.Data from the assay component ATG_AP_1_CIS was analyzed into 1 assay endpoint. This assay endpoint, ATG_AP_1_CIS, was analyzed with bidirectional fitting relative to DMSO as the negative control and baseline of activity. Using a type of inducible reporter, measures of mRNA for gain or loss-of-signal activity can be used to understand the reporter gene at the transcription factor-level as they relate to the gene FOS and JUN. Furthermore, this assay endpoint can be referred to as a primary readout, because this assay has produced multiple assay endpoints where this one serves a reporter gene function. To generalize the intended target to other relatable targets, this assay endpoint is annotated to the dna binding intended target family, where the subfamily is basic leucine zipper.
Human liver HepG2 cells are transiently transfected with multiple reporter transcription units (MRTUs) in 6-well plates using FuGene 6 reagent (Roche; 3 ml FuGene/1 mg DNA). The MRTU constructs are regulated by a cis-regulating element (promoter). […] A major difference between the CIS and TRANS system is that in CIS activities of endogenous TFs are measured, whereas the TRANS assay evaluates changes in activities of exogenous, chimeric NR-Gal4 proteins. […] At the end of 24 hour incubation, total RNA was isolated using TriZol reagent (Invitrogen). The isolated RNA is then reverse-transcribed using oligo(dT) primer and Mo-MLV reverse transcriptase (Invitrogen) with DNAse I (Ambion) treatment for 30 min. The one-tenth of the produced cDNA was amplified by PCR using Taq DNA polymerase (Invitrogen) and two reporter sequence-specific primers. The PCR products were fluorescently labeled by primer extension with 6-arboxyfluorescein (6-FAM) 5'-labeled reporter sequence-specific primer (2 min at 95 C, 20 s at 68 C and 10 min at 72 C) and these products were digested with 5U of HpaI (New England Biolabs) for 2h at 37 C. The fragments were purified using Qiaquick PCR columns (Qiagen), analyzed on an ABI 3130xL genetic analyzer (Applied Biosystems) with peak positions identified by using a set of X-rhodamine (ROX)-labeled MapMarker1000 molecular weight standards (BioVentures). The raw capillary electrophoresis data was processed using Attagraph software (Attagene).

| Compound | AC50 | outcome |
| --- | --- | --- |
| CCCCCC(=O)O[C@]1(C(C)=O)CC[C@H]2[C@@H]3CCC4=CC(=O)CC[C@]4(C)[C@H]3CC[C@@]21C | 36.5 µM (active) | – |
| CC(C)C(=O)c1ccccc1 | – | inactive |
| CC(C)=CC(=O)O | – | inactive |
| CCCCN(CCCC)CCCCCCN(CCCC)CCCC | – | inactive |
| Cc1ccncc1 | – | inactive |
| COc1ccc(N)c(C)c1 | 70 µM (active) | – |
| CC(C)N1C(=O)c2ccccc2C1=O | – | inactive |
| COC(=O)C(C)Oc1ccc(Oc2ncc(C(F)(F)F)cc2Cl)cc1 (stereo not given) | – | inactive |
| NC(N)=NC(N)=NCCc1ccccc1 | – | inactive |
| O=S1(=O)CC=CC1 | – | inactive |
| c1ccc(OCCOc2ccccc2)cc1 | – | inactive |
| COc1ccccc1O | – | inactive |
| O=S1(=O)CC(Cl)(Cl)C(Cl)(Cl)C1 | – | inactive |
| CCOC(=O)COC(=O)c1ccccc1C(=O)OCC | – | inactive |
| CC/C=C\CCOC(C)OCC (stereo not given) | – | inactive |
| CCNC(=S)NCC | – | inactive |
| O=C(O)CS | – | inactive |
| CCC(CC)CO | – | inactive |
| C=C(C)C(=O)OCCC[Si](OC)(OC)OC | – | inactive |
| CC(=O)C1C(=O)C=C(C)OC1=O (stereo not given) | – | inactive |

| Compound | AC50 | outcome |
| --- | --- | --- |
| CC(C)(C)c1cc(CCC(=O)OCCSCCOC(=O)CCc2cc(C(C)(C)C)c(O)c(C(C)(C)C)c2)cc(C(C)(C)C)c1O | – | inactive |
| CCCCCCOc1ccc(O)cc1 | – | inactive |
| CCC=C(C)C=O | – | inactive |
| CC(C)(C)c1ccc(S)cc1 | – | inactive |
| CCOC(=O)CC(C)C | – | inactive |
| CN(C)CCC=C1c2ccccc2CCc2ccccc21 | 61.2 µM (active) | – |
| c1ccc(Sc2ccccc2)cc1 | – | inactive |
| Cc1ccc(C(C)(C)O)cc1 | – | inactive |
| CCCC(O)C(CC)CO (stereo not given) | – | inactive |
| O=C(O)C1=NN(c2ccc(S(=O)(=O)O)cc2)C(=O)C1 | – | inactive |
| CCc1cccc(O)c1 | – | inactive |
| O=C(c1ccc(OCCN2CCCCC2)cc1)c1c(-c2ccc(O)cc2)sc2cc(O)ccc12 | 17.5 µM (active) and 16.9 µM (active) and 13.1 µM (active) | inactive |
| CCC(=O)OCC=Cc1ccccc1 | – | inactive |
| CCCCCCCCOC(=O)c1ccc(O)cc1 | – | inactive |
| CC12CCC(C1)C(C)(C)C2O (stereo not given) | – | inactive |
| CC1=CCC(C(C)(C)O)CC1 (stereo not given) | – | inactive |
| CC(O)COCC(C)O (stereo not given) | – | inactive |
| CCO[Si](CC)(OCC)OCC | – | inactive |
| CC1=CCC(=C(C)C)CC1 | – | inactive |
